Out of some 5,500 compounds screened, about 2,000 (36%) were called active. About 18% were inconclusive and are not listed. Some of the results follow. Unmarked numbers belong to inactive results. No stated cut-off is given here; in the data, active means normalized growth mostly below about 0.91 (no sharp cut-off); inconclusive means no clear call, values can overlap the other calls; inactive means mostly above about 0.92.
Experiment: chemical genetic growth profiling, strain panel (AID 1159580);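 further: tested at 20 µM; growth read once vehicle control cultures reached saturation at 30 °C; 1 = growth at the plate median or of vehicle wells; lower values mean less growth of the strain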
Details: S. cerevisiae deletion strains, growth OD

## CC(=O)O[C@H]1C[C@@H]2CC[C@@H]3[C@H](CC[C@@]4(C)[C@H]3C[C@H]([N+]3(C)CCCCC3)[C@@H]4OC(C)=O)[C@@]2(C)C[C@@H]1[N+]1(C)CCCCC1
Locus YAL040C, strain CLN3, active compounds read low
  normalized growth: 0.985
Locus YCL061C, strain MRC1 (second series), active compounds read low
  normalized growth: 0.988
Locus YDR150W, strain NUM1, active compounds read low
  normalized growth: 0.998
Locus YDR363W, strain ESC2, active compounds read low
  normalized growth: 0.989
Locus YER002W, strain NOP16, active compounds read low
  normalized growth: 1
Locus YGR078C, strain PAC10, active compounds read low
  normalized growth: 0.996
Locus YNL128W, strain TEP1, active compounds read low
  normalized growth: 1
Locus YNL175C, strain NOP13, active compounds read low
  normalized growth: 1.03
Locus YNL197C, strain WHI3, active compounds read low
  normalized growth: 0.998
Locus YNL224C, strain SQS1, active compounds read low
  normalized growth: 0.984
Locus YNL322C, strain KRE1, active compounds read low
  normalized growth: 1.01
Locus YOR083W, strain WHI5 (second series), active compounds read low
  normalized growth: 0.959
Locus YPL055C, strain LGE1, active compounds read low
  normalized growth: 0.98
Locus YPL241C, strain CIN2, active compounds read low
  normalized growth: 0.987

## CC(=O)Oc1ccc2c(c1)CCC1C2CCC2(C)C1CC(OC(C)=O)C2OC(C)=O (stereo not given)
Locus YAL021C, strain ccr4, active compounds read low
  normalized growth: 0.948
Locus YAL026C, strain drs2, active compounds read low
  normalized growth: 1.01
Locus YAL030W, strain snc1, active compounds read low
  normalized growth: 0.97
Locus YBL061C, strain skt5, active compounds read low
  normalized growth: 0.997
Locus YBR009C, strain hhf1, active compounds read low
  normalized growth: 0.985
Locus YBR023C, strain chs3, active compounds read low
  normalized growth: 0.983
Locus YBR171W, strain sec66, active compounds read low
  normalized growth: 1
Locus YBR231C, strain swc5, active compounds read low
  normalized growth: 0.982
Locus YBR279W, strain paf1, active compounds read low
  normalized growth: 0.987
Locus YCL011C, strain gbp2, active compounds read low
  normalized growth: 0.994
Locus YCL016C, strain dcc1, active compounds read low
  normalized growth: 0.978
Locus YCL069W, strain vba3, active compounds read low
  normalized growth: 0.993
Locus YCR088W, strain abp1, active compounds read low
  normalized growth: 0.992
Locus YDL005C, strain med2, active compounds read low
  normalized growth: 0.987
Locus YDL040C, strain nat1, active compounds read low
  normalized growth: 0.975
Locus YDR001C, strain nth1, active compounds read low
  normalized growth: 1.01
Locus YDR069C, strain doa4, active compounds read low
  normalized growth: 0.954
Locus YDR137W, strain rgp1, active compounds read low
  normalized growth: 0.925
Locus YDR159W, strain sac3, active compounds read low
  normalized growth: 0.902
Locus YDR195W, strain ref2
  normalized growth: 0.992
Locus YDR297W, strain sur2, active compounds read low
  normalized growth: 0.988
Locus YDR334W, strain swr1, active compounds read low
  normalized growth: 0.987
Locus YDR335W, strain msn5, active compounds read low
  normalized growth: 1.01
Locus YDR392W, strain spt3, active compounds read low
  normalized growth: 0.856
Locus YEL003W, strain gim4, active compounds read low
  normalized growth: 0.986
Locus YEL037C, strain rad23, active compounds read low
  normalized growth: 1.02
Locus YEL061C, strain CIN8 (second series), active compounds read low
  normalized growth: 1.01
Locus YER015W, strain faa2, active compounds read low
  normalized growth: 0.985
Locus YER016W, strain bim1, active compounds read low
  normalized growth: 0.973
Locus YER111C, strain swi4, active compounds read low
  normalized growth: 0.994
Locus YER155C, strain BEM2 (second series), active compounds read low
  normalized growth: 1
Locus YFR010W, strain ubp6, active compounds read low
  normalized growth: 0.997
Locus YGL167C, strain pmr1, active compounds read low
  normalized growth: 0.98
Locus YGL173C, strain kem1, active compounds read low
  normalized growth: 0.99
Locus YGL227W, strain vid30, active compounds read low
  normalized growth: 0.995
Locus YGL240W, strain doc1, active compounds read low
  normalized growth: 0.935
Locus YGL253W, strain hxk2, active compounds read low
  normalized growth: 0.997
Locus YHR013C, strain ard1, active compounds read low
  normalized growth: 0.961
Locus YHR027C, strain rpn1, active compounds read low
  normalized growth: 0.987
Locus YHR142W, strain chs7, active compounds read low
  normalized growth: 0.968
Locus YJL092W, strain hpr5, active compounds read low
  normalized growth: 1.01
Locus YJL095W, strain BCK1 (second series), active compounds read low
  normalized growth: 0.984
Locus YJL115W, strain asf1, active compounds read low
  normalized growth: 1.01
Locus YJL129C, strain trk1, active compounds read low
  normalized growth: 0.967
Locus YJL154C, strain vps35, active compounds read low
  normalized growth: 0.985
Locus YJL164C, strain tpk1, active compounds read low
  normalized growth: 0.952
Locus YJL166W, strain qcr8, active compounds read low
  normalized growth: 0.987
Locus YJL187C, strain SWE1, active compounds read low
  normalized growth: 0.99
Locus YKL160W, strain elf1, active compounds read low
  normalized growth: 0.962
Locus YKR026C, strain gcn3, active compounds read low
  normalized growth: 1.01
Locus YKR091W, strain srl3, active compounds read low
  normalized growth: 0.988
Locus YLL001W, strain dnm1, active compounds read low
  normalized growth: 1
Locus YLL026W, active compounds read low
  normalized growth: 0.964
Locus YLL041C, strain sdh2, active compounds read low
  normalized growth: 0.999
Locus YLR027C, strain aat2, active compounds read low
  normalized growth: 0.995
Locus YLR221C, strain rsa3, active compounds read low
  normalized growth: 0.978
Locus YLR258W, strain gsy2, active compounds read low
  normalized growth: 0.988
Locus YLR262C, strain YPT6 (second series), active compounds read low
  normalized growth: 0.877
Locus YLR320W, strain mms22, active compounds read low
  normalized growth: 0.943
Locus YLR342W, strain FKS1, active compounds read low
  normalized growth: 0.971
Locus YLR357W, strain rsc2, active compounds read low
  normalized growth: 0.952
Locus YLR370C, strain arc18, active compounds read low
  normalized growth: 0.989
Locus YLR384C, strain iki3, active compounds read low
  normalized growth: 0.983
Locus YML120C, strain ndi1, active compounds read low
  normalized growth: 0.997
Locus YMR058W, strain fet3, active compounds read low
  normalized growth: 1
Locus YMR125W, strain sto1, active compounds read low
  normalized growth: 1
Locus YMR129W, active compounds read low
  normalized growth: 0.995
Locus YMR205C, strain PFK2, active compounds read low
  normalized growth: 0.972
Locus YMR231W, strain pep5, active compounds read low
  normalized growth: 0.996
Locus YNL071W, strain lat1, active compounds read low
  normalized growth: 0.962
Locus YNL209W, strain ssb2, active compounds read low
  normalized growth: 0.976
Locus YNL248C, strain rpa49, active compounds read low
  normalized growth: 0.991
Locus YNL322C, strain KRE1 (second series), active compounds read low
  normalized growth: 0.966
Locus YNR049C, strain mso1, active compounds read low
  normalized growth: 1
Locus YOR001W, strain rrp6, active compounds read low
  normalized growth: 0.983
Locus YOR070C, strain gyp1, active compounds read low
  normalized growth: 0.995
Locus YOR080W, strain dia2, active compounds read low
  normalized growth: 0.987
Locus YOR083W, strain WHI5, active compounds read low
  normalized growth: 0.952
Locus YOR106W, strain vam3, active compounds read low
  normalized growth: 0.954
Locus YOR265W, strain rbl2, active compounds read low
  normalized growth: 0.996
Locus YOR270C, strain vph1, active compounds read low
  normalized growth: 0.925
Locus YOR290C, strain snf2, active compounds read low
  normalized growth: 0.97
Locus YPL051W, strain arl3, active compounds read low
  normalized growth: 0.967
Locus YPL078C, strain atp4, active compounds read low
  normalized growth: 0.987
Locus YPL106C, strain sse1, active compounds read low
  normalized growth: 0.831 (active)
Locus YPL240C, strain hsp82, active compounds read low
  normalized growth: 0.995

Source: PubChem BioAssay AID1159580 (chemical genetic matrix, 2015)
